Here are results for 16 targets from the supplement of paper PMC10849652.

What all share (assay): log2 fold change, soluble protein after heating vs DMSO (PISA); higher = thermal stabilisation; K562 cells, 10 uM, 30 min; active = over 0.2 and 3.5 SD of the protein, either way, in both replicates (recomputed)
Compound in one experiment: C=CC(=O)N1CCC[C@@H](n2nc(-c3ccc(Oc4ccccc4)cc3)c3c(N)ncnc32)C1 [ibrutinib]
In short, it runs like this:
(§1)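 K562 cells (2×10^6 cells/mL) were treated with 10 μM compound for 30 min, and aliquots were heated for 3 min over 48°C-58°C. Pooled aliquots were extracted in PBS with 0.5% NP-40 at 4°C, and the supernatant after 21,000xg for 90 min was measured by TMTpro 16plex LC-MS/MS with channel sums equalised. Reported thermal stability, relative to control samples and from duplicates, is a log2 fold change.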

Compound in experiment [1]: CC(=O)c1cnc2ccc(-c3cc(Cl)c(O)c(Cl)c3)nc2c1N[C@H]1CC[C@H](CN(C)C)CC1
In short, it runs like this:
as §1

Compound in experiment [2]: CC(C)(O)CC(=O)NCCn1ccc2ncnc(Nc3ccc(Oc4cccc(C(F)(F)F)c4)c(Cl)c3)c21
In short, it runs like this:
as §1

Compound in experiment [3]: CC(C)C1=C2N=C(C=C(N2N=C1)NCC3=CC=CC=C3)NCCCCCCN
In short, it runs like this: as §1

Compound in experiment [4]: CC1=C(C(CC(=O)N1)C2=CC=C(C=C2)C(F)(F)F)C(=O)NC3=C(C=C4C(=C3)C=NN4)F
In short, it runs like this:
as §1

Compound in experiment [5]: CC1=C(C2=C(C=C1)C(=O)C3=CC=CC=C3N2CCCN)C
In short, it runs like this: as §1

Compound in a further experiment: C1COCCN1CCN2C3=CC=CC=C3N=C2NC(=O)C4=CC(=CC=C4)[N+](=O)[O-] [IRAK-1-4 Inhibitor I]
In short, it runs like this: as §1

Compound in the next experiment: CC(C)(C)Cn1c(N)nc2ccc(-c3[nH]c(C(C)(C)C)nc3-c3ccc(F)cc3)nc21 [ralimetinib]
In short, it runs like this:
as §1

Compound in experiment [6]: CC(C)C[C@@H](C=O)NC(=O)[C@H](CC(C)C)NC(=O)[C@H](CC(C)C)NC(=O)OCc1ccccc1
The essentials:
as §1

Compound in the next experiment: CC(C)N(C[C@H]1O[C@@H](n2cnc3c(N)ncnc32)[C@H](O)[C@@H]1O)[C@H]1C[C@@H](CCc2nc3cc(C(C)(C)C)ccc3[nH]2)C1 [pinometostat]
The essentials: as §1

Of roughly 7,900 targets only a part is listed; those with a hit were picked by preference. About 0.6% of all pairs of compound and target were hits. Values without a mark were called inactive.

Chain of UniProt Q5THK1 (Q5THK1 whole entry, looked up): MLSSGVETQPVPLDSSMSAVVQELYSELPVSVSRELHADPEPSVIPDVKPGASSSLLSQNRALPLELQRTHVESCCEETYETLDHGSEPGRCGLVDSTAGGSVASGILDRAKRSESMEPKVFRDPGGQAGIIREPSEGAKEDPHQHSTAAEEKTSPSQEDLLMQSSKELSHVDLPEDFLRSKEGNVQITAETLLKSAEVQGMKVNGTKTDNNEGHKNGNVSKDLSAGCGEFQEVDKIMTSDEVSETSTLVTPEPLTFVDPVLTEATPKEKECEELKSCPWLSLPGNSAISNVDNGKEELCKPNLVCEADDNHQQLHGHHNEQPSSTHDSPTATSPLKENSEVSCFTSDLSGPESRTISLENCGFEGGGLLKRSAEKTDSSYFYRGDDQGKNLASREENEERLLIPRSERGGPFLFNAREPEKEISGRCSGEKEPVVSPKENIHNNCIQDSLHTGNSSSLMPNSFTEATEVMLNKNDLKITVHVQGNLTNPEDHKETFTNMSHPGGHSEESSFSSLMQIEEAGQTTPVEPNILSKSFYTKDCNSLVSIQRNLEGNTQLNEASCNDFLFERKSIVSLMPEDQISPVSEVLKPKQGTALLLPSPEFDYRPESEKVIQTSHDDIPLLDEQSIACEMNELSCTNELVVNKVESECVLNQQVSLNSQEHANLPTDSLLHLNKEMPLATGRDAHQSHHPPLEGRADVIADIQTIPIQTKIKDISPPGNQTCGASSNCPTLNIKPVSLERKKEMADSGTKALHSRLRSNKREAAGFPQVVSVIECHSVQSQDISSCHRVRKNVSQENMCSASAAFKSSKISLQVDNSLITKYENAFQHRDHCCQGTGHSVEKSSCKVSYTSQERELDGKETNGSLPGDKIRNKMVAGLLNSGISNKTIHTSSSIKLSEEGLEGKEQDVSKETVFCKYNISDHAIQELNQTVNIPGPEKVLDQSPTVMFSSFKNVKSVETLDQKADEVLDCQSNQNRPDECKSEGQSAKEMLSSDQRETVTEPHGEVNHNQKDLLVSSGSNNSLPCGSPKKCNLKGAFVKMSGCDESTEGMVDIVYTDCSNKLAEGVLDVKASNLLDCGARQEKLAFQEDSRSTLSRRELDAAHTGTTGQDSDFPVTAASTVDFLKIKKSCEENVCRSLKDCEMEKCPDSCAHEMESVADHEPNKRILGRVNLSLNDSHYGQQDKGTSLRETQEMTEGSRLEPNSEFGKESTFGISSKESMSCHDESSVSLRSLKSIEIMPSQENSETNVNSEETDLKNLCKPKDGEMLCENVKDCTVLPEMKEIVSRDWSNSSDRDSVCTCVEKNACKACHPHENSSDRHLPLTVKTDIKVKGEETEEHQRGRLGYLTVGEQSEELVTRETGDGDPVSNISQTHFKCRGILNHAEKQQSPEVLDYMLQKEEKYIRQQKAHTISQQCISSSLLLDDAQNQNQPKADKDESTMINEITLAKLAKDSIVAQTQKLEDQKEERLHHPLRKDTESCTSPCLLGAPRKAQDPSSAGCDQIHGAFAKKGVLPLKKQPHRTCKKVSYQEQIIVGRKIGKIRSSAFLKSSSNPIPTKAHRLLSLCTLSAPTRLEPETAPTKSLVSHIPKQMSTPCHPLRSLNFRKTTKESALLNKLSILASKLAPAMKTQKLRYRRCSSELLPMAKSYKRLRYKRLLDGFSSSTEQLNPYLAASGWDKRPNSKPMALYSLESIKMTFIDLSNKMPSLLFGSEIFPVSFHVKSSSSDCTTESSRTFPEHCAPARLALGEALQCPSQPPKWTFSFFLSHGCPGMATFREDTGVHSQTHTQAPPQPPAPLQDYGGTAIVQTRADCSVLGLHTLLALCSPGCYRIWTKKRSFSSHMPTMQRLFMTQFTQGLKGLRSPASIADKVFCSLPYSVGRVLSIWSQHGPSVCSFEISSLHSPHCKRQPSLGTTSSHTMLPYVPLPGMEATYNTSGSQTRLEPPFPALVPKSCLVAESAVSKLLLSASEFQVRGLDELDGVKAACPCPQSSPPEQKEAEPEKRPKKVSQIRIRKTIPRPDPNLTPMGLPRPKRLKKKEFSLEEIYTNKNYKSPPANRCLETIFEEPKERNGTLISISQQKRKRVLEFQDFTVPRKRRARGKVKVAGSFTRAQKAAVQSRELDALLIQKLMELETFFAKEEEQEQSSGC
Chain of UniProt Q15126 (Q15126 whole entry, looked up): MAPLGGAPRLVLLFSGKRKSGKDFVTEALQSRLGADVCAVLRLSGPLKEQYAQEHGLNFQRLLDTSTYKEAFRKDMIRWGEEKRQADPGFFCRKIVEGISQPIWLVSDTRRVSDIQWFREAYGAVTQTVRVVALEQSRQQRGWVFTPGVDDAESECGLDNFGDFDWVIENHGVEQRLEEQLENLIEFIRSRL
Chain of UniProt O60237 (O60237 whole entry, looked up): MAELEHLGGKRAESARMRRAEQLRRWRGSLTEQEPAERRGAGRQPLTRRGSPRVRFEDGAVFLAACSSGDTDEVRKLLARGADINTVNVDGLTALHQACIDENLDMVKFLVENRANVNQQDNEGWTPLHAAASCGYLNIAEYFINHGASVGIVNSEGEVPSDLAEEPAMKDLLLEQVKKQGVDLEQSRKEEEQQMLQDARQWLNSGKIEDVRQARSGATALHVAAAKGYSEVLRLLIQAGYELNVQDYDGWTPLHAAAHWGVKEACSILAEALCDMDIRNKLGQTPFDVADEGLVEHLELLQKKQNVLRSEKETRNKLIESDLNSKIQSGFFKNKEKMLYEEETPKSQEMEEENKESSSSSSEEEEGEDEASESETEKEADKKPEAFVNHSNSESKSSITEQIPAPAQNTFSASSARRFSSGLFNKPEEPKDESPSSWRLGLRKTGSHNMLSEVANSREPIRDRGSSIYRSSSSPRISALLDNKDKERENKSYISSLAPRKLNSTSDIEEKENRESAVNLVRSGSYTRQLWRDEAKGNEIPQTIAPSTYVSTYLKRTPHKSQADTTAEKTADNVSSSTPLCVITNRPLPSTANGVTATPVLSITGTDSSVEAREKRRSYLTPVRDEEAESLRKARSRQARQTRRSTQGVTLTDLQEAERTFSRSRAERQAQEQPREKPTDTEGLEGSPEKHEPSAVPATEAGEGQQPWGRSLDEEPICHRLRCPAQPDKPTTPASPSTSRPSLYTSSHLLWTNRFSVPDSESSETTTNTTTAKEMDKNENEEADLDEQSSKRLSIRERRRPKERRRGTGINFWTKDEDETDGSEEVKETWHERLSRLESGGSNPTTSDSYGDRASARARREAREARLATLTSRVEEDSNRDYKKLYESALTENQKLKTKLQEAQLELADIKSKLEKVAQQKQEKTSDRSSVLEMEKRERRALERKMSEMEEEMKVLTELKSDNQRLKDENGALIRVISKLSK
Chain of UniProt Q6EEV4 (Q6EEV4 whole entry, looked up): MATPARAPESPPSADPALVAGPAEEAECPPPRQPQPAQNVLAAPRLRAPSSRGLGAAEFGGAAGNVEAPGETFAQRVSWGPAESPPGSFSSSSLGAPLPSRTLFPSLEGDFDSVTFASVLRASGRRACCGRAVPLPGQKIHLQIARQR
Chain of UniProt Q15173 (Q15173 whole entry, looked up): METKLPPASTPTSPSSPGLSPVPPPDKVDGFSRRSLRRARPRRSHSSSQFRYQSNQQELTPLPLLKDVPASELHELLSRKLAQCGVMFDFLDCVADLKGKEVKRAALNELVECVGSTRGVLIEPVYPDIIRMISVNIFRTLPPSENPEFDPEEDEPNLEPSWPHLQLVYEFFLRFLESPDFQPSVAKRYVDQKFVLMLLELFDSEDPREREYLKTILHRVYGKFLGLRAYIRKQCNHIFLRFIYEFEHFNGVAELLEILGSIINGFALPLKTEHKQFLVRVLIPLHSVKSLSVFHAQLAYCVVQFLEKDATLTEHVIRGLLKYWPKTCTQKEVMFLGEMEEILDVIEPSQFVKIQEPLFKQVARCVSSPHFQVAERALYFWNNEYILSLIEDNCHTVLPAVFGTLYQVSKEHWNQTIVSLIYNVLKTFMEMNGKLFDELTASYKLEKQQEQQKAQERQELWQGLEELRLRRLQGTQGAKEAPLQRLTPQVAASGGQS
Chain of UniProt O43924 (O43924 whole entry, looked up): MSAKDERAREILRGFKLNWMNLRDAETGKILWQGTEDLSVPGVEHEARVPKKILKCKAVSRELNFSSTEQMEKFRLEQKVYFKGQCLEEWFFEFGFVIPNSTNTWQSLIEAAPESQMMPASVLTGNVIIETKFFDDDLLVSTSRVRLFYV
Chain of UniProt P14618 (P14618 whole entry, looked up): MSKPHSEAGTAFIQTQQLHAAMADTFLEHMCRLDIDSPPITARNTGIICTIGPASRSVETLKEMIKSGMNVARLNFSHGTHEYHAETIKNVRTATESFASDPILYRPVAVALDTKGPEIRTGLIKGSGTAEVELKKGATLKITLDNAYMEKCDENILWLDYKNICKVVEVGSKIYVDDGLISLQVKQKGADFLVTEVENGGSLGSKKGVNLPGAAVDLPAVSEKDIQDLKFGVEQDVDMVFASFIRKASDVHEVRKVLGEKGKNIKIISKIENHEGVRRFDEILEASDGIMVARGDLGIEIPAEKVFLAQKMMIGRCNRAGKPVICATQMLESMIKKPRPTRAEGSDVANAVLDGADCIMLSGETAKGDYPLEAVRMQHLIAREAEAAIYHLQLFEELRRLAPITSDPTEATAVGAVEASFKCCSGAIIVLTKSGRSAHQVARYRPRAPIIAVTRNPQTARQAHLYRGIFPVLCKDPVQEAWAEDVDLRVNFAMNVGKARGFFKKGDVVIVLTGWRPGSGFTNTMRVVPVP
Chain of UniProt Q68D20 (Q68D20 whole entry, looked up): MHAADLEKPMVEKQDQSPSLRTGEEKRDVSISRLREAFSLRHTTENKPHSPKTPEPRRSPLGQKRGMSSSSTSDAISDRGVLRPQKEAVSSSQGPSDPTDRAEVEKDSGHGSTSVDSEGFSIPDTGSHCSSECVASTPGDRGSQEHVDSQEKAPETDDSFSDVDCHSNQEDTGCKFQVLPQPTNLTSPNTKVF

As for PMVK (UniProt Q15126), the log2 fold change with ibrutinib was -0.039; in [1], -0.069; in experiment [2], -0.072; in experiment [3], -0.195; in [4], 0.15; in experiment [5], 0.061.

For the target PCNX1 (UniProt Q96RV3), the log2 fold change is 0.008 with ibrutinib, 0.005 in experiment [2], 0.015 in [4] and 0.143 in experiment [5].

In the case of PKM isoform 2 (UniProt P14618), the log2 fold change is -0.018 in the experiment with IRAK-1-4 Inhibitor I; 0 in [1]; 0.054 with ralimetinib; -0.561 (active) in experiment [2]; 0.023 in experiment [6]; 0.08 with pinometostat. The log2 fold change in [4] was -0.068; in experiment [5] it was 0.034.

PRKD2 (UniProt M0R346): the log2 fold change with ibrutinib is -0.096; in experiment [2] it was -0.273.

As to PPP1R12B isoform 6 (UniProt O60237), the log2 fold change with ibrutinib is 0.075; in experiment [3], -0.074; in experiment [4], -0.346 (active).

Turning to PHRF1 (UniProt Q9P1Y6), the log2 fold change in the experiment with ralimetinib was -0.144; in [3], 0.718 (active); in experiment [6], 0.119.

As for PPP2R5B (UniProt Q15173), the log2 fold change was -0.083 in the experiment with ibrutinib, 0.165 in [1], 0.092 in [3] and 0.037 in [4].

In the case of PDE4DIP (UniProt E9PS60), the values for the log2 fold change (with IRAK-1-4 Inhibitor I; in [3]; with pinometostat) were -0.183, 0.171 and 0.178, respectively.

With PSMC3 (UniProt E9PLG2), the log2 fold change is -0.064 with IRAK-1-4 Inhibitor I; -0.051 in the experiment with ibrutinib; 0.167 in experiment [2]; -0.1 with pinometostat; -0.155 in [5].

Turning to POLR2M (UniProt Q6EEV4), the log2 fold change in the experiment with IRAK-1-4 Inhibitor I is -0.014; with ibrutinib, -0.075; in [1] it was -0.027; in [2], -0.091; in [3], 0.128; with pinometostat it was 0.005. Further, the log2 fold change in experiment [4] was 0.139; in experiment [5] it was 0.209.

As to PSD3 (UniProt Q9NYI0), the log2 fold change with IRAK-1-4 Inhibitor I is 0.014; in experiment [1], -0.024; with ralimetinib, -0.026; in experiment [6], -0.055; with pinometostat it was -0.037; in [4] it was -0.016.

Take PCBP2 (UniProt F8VZX2): the log2 fold change in the experiment with IRAK-1-4 Inhibitor I is -0.177; with ibrutinib, 0.212; with ralimetinib, -0.004; in experiment [3] it was -0.127; in experiment [6] it was 0.138; with pinometostat, 0.136. Moreover, the log2 fold change in [4] is 0.128.

With PRKX (UniProt P51817), the log2 fold change was -0.005 with ibrutinib and -0.274 in experiment [3].

PMS2CL (UniProt Q68D20): the log2 fold change with ralimetinib is -0.21; in experiment [2], -0.042; in experiment [6] it was -0.258; in experiment [4], 0.231.

Turning to PDE6D (UniProt O43924), the log2 fold change is 0.037 in the experiment with IRAK-1-4 Inhibitor I; 0.086 with ibrutinib; -0.051 in experiment [1]; 0.003 in [2]; 0.164 in [3]; 0.017 in the experiment with pinometostat. In addition, the log2 fold change in experiment [4] is -0.016; in experiment [5], -0.01.

On to PRR14L (UniProt Q5THK1), for which the log2 fold change in [1] is -0.104; in [4], 0.015; in experiment [5] it was 0.008.
